Compound activity deposited in PubChem by The Scripps Research Institute Molecular Screening Center.
PPARg SRC-3 ag = PPARgamma-driven SRC-3 recruitment agonism; 200,000 tested, 0.26% active; biochemical PPARgamma/SRC-3 coactivator recruitment assay; activation, % at 8 µM; AID 731; in the data active = activation above about 23%;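 also: 0% = DMSO and 100% = reference agonist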
Target sequence (P37231 whole entry, looked up): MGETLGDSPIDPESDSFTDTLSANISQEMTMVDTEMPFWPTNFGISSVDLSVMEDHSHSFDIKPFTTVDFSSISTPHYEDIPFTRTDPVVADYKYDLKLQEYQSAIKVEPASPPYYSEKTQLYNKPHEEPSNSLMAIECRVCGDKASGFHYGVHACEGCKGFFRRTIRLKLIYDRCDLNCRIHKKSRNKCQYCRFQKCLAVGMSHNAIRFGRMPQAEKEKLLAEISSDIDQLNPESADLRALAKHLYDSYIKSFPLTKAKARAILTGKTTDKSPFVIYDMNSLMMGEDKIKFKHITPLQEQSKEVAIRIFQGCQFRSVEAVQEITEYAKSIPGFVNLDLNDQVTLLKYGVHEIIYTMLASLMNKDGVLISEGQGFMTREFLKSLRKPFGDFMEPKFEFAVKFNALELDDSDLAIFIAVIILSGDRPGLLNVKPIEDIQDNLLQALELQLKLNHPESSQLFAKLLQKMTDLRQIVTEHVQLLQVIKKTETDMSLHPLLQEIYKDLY
PPARg SRC2 recr = promotes SRC-2 coactivator recruitment by human PPARgamma. PPARgamma LBD-SRC-2 recruitment, biochemical. activation, % at 8 µM. 200,000 tested, 0.34% active; in the data active = activation above about 22%;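 also: 0% = vehicle and 100% = reference agonist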
TR-FRET SRC-2 ct = flags TR-FRET format artefacts in PPARgamma SRC-2 recruitment agonist screen | TR-FRET artefact counter-screen; hits give high values | TR-FRET ratio at 8 µM | 200,000 tested, 0.4% active | AID 1049
SRC1 TRFRET art = TR-FRET artefact, counter-screen to PPARgamma/SRC-1 agonist assay; TR-FRET ratio at 8 µM; AID 1051; 99,000 tested, 0.34% active; TR-FRET detection artefact counter-screen, emission ratio; hits give high values; in the data active = TR-FRET ratio above about 2300
PPARg SRC1 recr = promotes SRC-1 coactivator recruitment by human PPARgamma; AID 631; PPARgamma-SRC-1 coactivator recruitment biochemical assay; 200,000 tested, 0.41% active; P37231; activation, % at 8 µM; in the data active = activation above about 19%;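 also: 0% = DMSO and 100% = reference agonist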
SRC3 TRFRET art = flags TR-FRET format artefacts in PPARgamma SRC-3 recruitment agonist screen. TR-FRET artefact counter-screen, PPARgamma/SRC-3 format; hits give high values. TR-FRET ratio at 8 µM. 99,000 tested, 0.39% active. AID 1048
The depositor's hits bear a star; nt = no result shown. This is a sample that favours compounds with a hit; in the whole collection about 0.9% have one here. Rule as the data show it, unless noted: active = TR-FRET ratio above about 2000; inactive = the rest.

SMILES	PPARg SRC-3 ag	PPARg SRC2 recr	TR-FRET SRC-2 ct	SRC1 TRFRET art	PPARg SRC1 recr	SRC3 TRFRET art
COCC(=O)NC1(c2nnnn2CCOC(=O)Nc2ccc(Cl)cc2)CCCCC1	1.3	0.9	1596	2099	11.2	1521
CCOC(=O)CS(=O)(=O)c1ccc(O)cc1	2.8	-0.3	1582	1801	20.6*	1704
Cc1nc(SCc2nc3ccccc3[nH]2)c2oc3ccccc3c2n1	-9.8	3.5	1383	nt	3.2	nt
CSc1ccccc1-c1nnc(-c2ccc(Cl)cc2Cl)o1	7.0	3.5	1526	nt	1.9	nt
CC(C)(C)c1nnc(NC(=O)CN2C(=O)C3C4C=CC(C4)C3C2=O)s1 (stereo unspecified)	36.3*	-10.8	1429	nt	-0.3	nt
CCSc1oc(-c2ccccc2)nc1S(=O)(=O)c1ccccc1	10.1	14.5	1802	nt	0.3	nt
CCOc1cc(NC(=O)c2cccs2)c(OCC)cc1NC(=O)CCC(=O)NCCN1CCOCC1	0.9	-12.3	1442	1900	0.2	1446
O=C(N/N=C/C(Br)=C/c1ccccc1)NC1CCCCC1	7.7	1.9	1543	1911	3.4	1424
O=C(Nc1ccc2nc(-c3cccs3)[nH]c2c1)c1cccs1	0.8	-0.9	1449	nt	-2.1	nt
O=C(Cn1cnc2c(nnn2Cc2ccccc2F)c1=O)N1CCN(c2ccccc2)CC1	2.2	0.7	1480	nt	-3.9	nt
CCn1c(=O)cc(SCC(=O)NCc2ccc(C)o2)c2ccccc21	4.9	10.1	1550	nt	10.9	nt
CC(C)Cn1c(N)c(C(=O)COC(=O)c2ccc([N+](=O)[O-])o2)c(=O)n(C)c1=O	5.0	12.2	1982*	1937	3.4	1448
CCOc1ccc(/C=N/n2cc(-c3ccccc3)[nH]c2=S)cc1	9.5	2.6	1503	1892	23.9*	1762
Cc1ccc(NC(=O)CN(C)C(=S)NC2CC2)cc1	1.7	6.2	1539	2119	25.9*	1529
CC(C)CNC(=O)COc1ncnc2sccc12	1.4	-6.7	1427	1829	0.2	1560
Cc1cc(C)c2nc(SCC(=O)Nc3ccc(S(=O)(=O)N4CCCC4)cc3)c(C)cc2c1	7.5	2.0	1973*	nt	8.7	nt
O=C(c1cccc(C(F)(F)F)c1)N1CCN(c2cc(=O)[nH]nc2-c2ccccc2)CC1	33.0*	-10.1	1357	nt	-9.1	nt
COc1cccc2sc(N3CCN(c4nc5ccccc5s4)CC3)nc12	30.9*	3.1	1528	nt	12.3	nt
O=C(Nc1ccc(Cl)c(Cl)c1)Nc1cc(C(=O)NC2CC2)ccc1Cl	2.0	9.7	1507	1701	-0.7	1514
N#CCCN(C(=S)NC(=O)c1ccco1)c1ccccc1F	1.8	0.9	1492	1458	1.7	1588
CC1CCc2c(sc3nc(SCC(=O)NCc4ccco4)nc(N)c23)C1 (stereo unspecified)	4.2	13.8	1582	nt	20.8*	nt
COc1ccc(N2CCC(CNC(=O)Nc3ccccc3)C2)cc1 (stereo unspecified)	8.5	23.6*	1624	nt	6.0	nt
CC1Cc2ccccc2N1S(=O)(=O)c1cccc(C(=O)NCCCn2ccnc2)c1 (stereo unspecified)	1.8	3.9	1705	1715	-4.4	1694
N#Cc1c2c(c(-c3ccccc3Cl)[nH]c1=S)CCCC2	21.3	43.7*	2762*	3189*	40.4*	2745*
COc1ccc(/C=C(/C#N)C(=O)Nc2ccccc2C)cc1C(=O)O	3.7	-1.4	1715	1970	4.6	1518
SMILES	PPARg SRC-3 ag	PPARg SRC2 recr	TR-FRET SRC-2 ct	SRC1 TRFRET art	PPARg SRC1 recr	SRC3 TRFRET art
CCC(=O)Nc1cccc(C(=O)c2ccc(C)c(C)c2)c1	0.5	-0.5	1575	1883	-0.9	1683
CCOC(=O)c1c(NC(=O)CSc2nnc(CNc3ccc(F)cc3)o2)sc(C(C)=O)c1C	33.7*	13.2	1619	nt	9.9	nt
Cc1cn(-c2ccccc2)c(C)c1/C=N\Nc1nc(N2CCOCC2)nc(N2CCOCC2)n1	-1.7	2.8	1581	1754	8.0	1516
C=CCn1c(C)cc(C(=O)COC(=O)/C=C/c2cccc(OC)c2)c1C	-5.1	-7.5	1392	1485	-7.6	1348
CC(C)C(C)(C#N)NC(=O)CSc1nc2scc(-c3ccc(F)cc3)c2c(=O)n1Cc1ccccc1 (stereo unspecified)	5.8	-5.2	2522*	2769*	0.7	2793*
CC(C)(C)NC(=O)CSc1nnc(-c2ccco2)n1Cc1ccco1	2.8	13.0	2029*	1846	4.7	1540
CCN(CC)CCN1C(=O)C(O)=C(C(=O)c2sc(C)nc2C)C1c1cccnc1 (stereo unspecified)	4.3	1.5	1457	nt	-12.7	nt
C/C(=N/NS(=O)(=O)c1ccc(C)cc1)c1cccc(NC(=O)c2cccc(Cl)c2)c1	-0.7	7.0	1498	nt	8.8	nt
NS(=O)(=O)c1ccc(NC(=O)COC(=O)c2cnccn2)cc1	0.9	-7.4	1372	1683	3.1	1556
Cn1nc(C(=O)NCCOc2ccccc2)c2ccccc2c1=O	4.8	-7.6	1592	1629	-2.7	1430
COc1ccc(OC)c(-c2c3c([nH]c(=S)c2C#N)CCCC3)c1	7.9	16.3	1970	2339*	17.5	2033
COc1ccc(Nc2cc(C)c3ccccc3n2)cc1	-2.3	-2.8	1594	1815	13.4	1923
Cc1cc(C(=O)CSc2nn3c(=O)c(C(C)(C)C)nnc3s2)c(C)n1-c1ccc(F)cc1	21.6	12.6	2070*	nt	9.0	nt
COc1ccc(C)cc1NC(=O)CNC(C)C(=O)Nc1cc(Cl)ccc1Cl (stereo unspecified)	-7.0	-2.8	1514	1716	-5.9	1422
COC(=O)c1c(NC(=O)COC(=O)[C@@H](NS(=O)(=O)c2ccc(C)cc2)C(C)C)sc2c1CCC2	3.1	6.0	1637	2338*	-0.3	1800
Cc1ccc(-c2[nH]c(=S)[nH]c(=O)c2C#N)cc1	17.8	-4.0	2179*	2571*	-18.3	2293*
CCOC(=O)C1=C(C)OC(N)=C(C#N)C1c1cc2ccccc2nc1N1CCCCC1 (stereo unspecified)	26.4*	15.4	1713	nt	14.8	nt
Cn1ncc2c(N3CCN(c4ccc(Cl)c(Cl)c4)CC3)ncnc21	1.8	8.9	1556	1746	2.0	1762
Fc1ccc(-c2nc3c(-c4ccccc4)cnn3cc2CCN2CCOCC2)cc1	1.5	4.0	1567	1718	2.3	1404
CC(=O)Cc1nsc(NC(=O)c2ccc(-c3cccc(Cl)c3)o2)n1	2.1	4.6	1508	1539	2.5	1487
CCOC(=O)Cc1nc(-c2ccc(Cl)cc2)n[nH]1	2.0	6.1	1480	1799	5.4	1562
CCOC(=O)c1sc(=NC(=O)CCSc2ccccc2)n(C)c1C	5.7	-3.8	1413	2065	5.7	2393*
N#CC(C#N)=c1ccc2c(c1)NC1(CCCCC1)N=2	29.4*	28.1*	1919	nt	39.3*	nt
O=C(Nc1ccc(S(=O)(=O)NCc2ccco2)cc1)C1CCCCC1	-0.8	3.0	1691	1700	4.7	1398
